# Data from PubChem BioAssay AID435019 (Southern Research Specialized Biocontainment Screening …, 2010).
# The campaign covered roughly 2,300 compounds. About 1,200 (52%) were called active. How the calls were made is not given here. So high a share suggests a set chosen from earlier hits. Some of the results follow. Measured potencies and affinities stand elsewhere.
# Test: mammalian cell cytotoxicity, dose response, cytotoxicity control for M. tuberculosis inhibitor project (AID 435019);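 further: 0% = background wells and 100% = vehicle-treated cells; lower values mean fewer viable cells so more cytotoxicity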
# Settings: cytotoxicity counter-screen; series mostly up to 40 µM; viability: at the top concentration
row,SMILES,viability
1,O=C(/C=C\c1cccs1)N1CCN(Cc2ccc3c(c2)OCO3)CC1,103% (inactive)
2,COC(=O)C1CC(=O)N(c2ccc(OCc3ccccc3Cl)cc2)C1 (stereo not drawn),99.3% (inactive)
3,CCCn1nnc(NC(=O)COc2ccc(CC)cc2)n1,98.3% (inactive)
4,CCOC(=O)c1cnc2ccc(OCC)cc2c1N1CCN(c2ccccc2)CC1,83.2% (inactive)
5,CCOC(=O)c1cc(-c2ccccc2)nc2c1c(C)nn2-c1ccccn1,86.2% (inactive)
6,COc1ccc(OCc2nnc3n2N=C(c2ccccc2)C(CC(=O)O)S3)cc1 (stereo not drawn),94.8% (inactive)
7,Cc1ccsc1/C=C1\SC(N2CCOCC2)=NC1=O,89.7% (inactive)
8,CCOc1ccc(C2=Nc3ccc(Br)cc3C(c3ccc(N4CCOCC4)cc3)=NN2)cc1,83.2% (inactive)
9,Cc1nc(S/C(=C/c2ccc(-c3ccc(Cl)cc3)o2)C(=O)O)n[nH]1,89.2% (inactive)
10,CSCCC(=O)N1CCCC(CNC(=O)c2ccc(-c3ccccc3)cc2)C1 (stereo not drawn),85.2% (inactive)
11,Cc1cc(C)c(C(N)=O)c(SCC(=O)c2ccc(Cl)cc2)n1,82.3% (inactive)
12,CCC(=O)c1ccc(OCC(=O)OCC(=O)c2cc(C)n(C3CC3)c2C)cc1,97.6% (inactive)
13,COc1ccc2c(c1)CC/C(=C\C=C\c1ccccc1OC)C2=O,85.3% (inactive)
14,COc1ccc(N=Cc2c[nH][nH]c2=O)cc1,104% (inactive)
15,O=S(=O)(Nc1ccn(-c2ccccc2)n1)c1ccc(Br)cc1,96.4% (inactive)
16,CCC(C)OC(=O)C(C)Oc1ccc(-c2ccccc2)cc1 (stereo not drawn),100% (inactive)
17,O=c1ccn(-c2ccccc2)[nH]1,90.3% (inactive)
18,Cc1ccc(NC(=O)CNCc2cccs2)cc1Br,101% (inactive)
19,O=C(c1cccc([N+](=O)[O-])c1)N1CCN(c2ccc(N3CCOCC3)nn2)CC1,98.9% (inactive)
20,CCOP(=O)(OCC)/C(=C/N1CCCCC1)NC(=O)c1ccccc1,97.9% (inactive)
21,Cc1nnc(SCc2ccccc2Cl)n(N)c1=O,93.8% (inactive)
22,Cc1ccccc1CSc1nsc(N)n1,93.7% (inactive)
23,CN(CCCCCCCCCCN(C)C(=O)Oc1cccc([N+](C)(C)C)c1)C(=O)Oc1cccc([N+](C)(C)C)c1,99.4% (inactive)

row,SMILES,viability
1,CCOC(=O)c1ccc(Nc2cc3ccccc3c(=O)[nH]2)cc1,85.4% (inactive)
2,CCOC(=O)c1ccc(NC(=S)Nc2ccc3[nH]c(=O)[nH]c3c2)cc1,96.7% (inactive)
3,CC(C)(C)OC(=O)NNC(=S)NC1CCCCC1,96.6% (inactive)
4,CCOC(=O)CNC(=O)c1sc2ncnc(N3CCc4ccccc4C3)c2c1C,85.3% (inactive)
5,CCOc1ccc(NC(=O)c2sc3nc(C)nc(N4CCOCC4)c3c2C)cc1,83.9% (inactive)
6,O=C(Nc1ccc(-c2noc(CCc3ccccc3)n2)cc1)c1cccnc1,88.7% (inactive)
7,CCOC(=O)c1nnc(-c2ccccc2)nc1NCc1ccccc1,93.8% (inactive)
8,O=C(OCC(=O)N1CCCCC1)c1cc2ccccc2cc1O,92.3% (inactive)
9,COC(=O)C(CCSC)NC(=O)c1cn(-c2ccc(OC)cc2)c(=O)c2ccccc12 (stereo not drawn),94.8% (inactive)
10,COC(=O)CSc1nnc([C@H](CC(C)C)NC(=O)OC(C)(C)C)o1,93.8% (inactive)
11,COC(=O)C(C)Oc1ccc(Cc2ncc(C(F)(F)F)cc2Cl)cc1 (stereo not drawn),101% (inactive)
12,CCCCNC(=S)Nc1ccc2cn[nH]c2c1,98.4% (inactive)
13,COC(=O)[C@H](CC(C)C)NC(=O)c1cc2c(cn1)[nH]c1ccccc12,92.3% (inactive)
14,CCc1nc2ccccc2c(C(=O)Nc2cc(C)ccc2C)c1C,81.3% (inactive)
15,O=C(Oc1ccc2ccccc2c1)c1cncc(Br)c1,87.4% (inactive)
16,CCCCn1c(N)c(N(CC(C)C)C(=O)c2oc3c(Cl)cccc3c2C)c(=O)[nH]c1=O,91% (inactive)
17,N=C1C(c2nc3ccccc3[nH]2)=C(O)CN1NC(=O)c1c[nH]c2ccccc12,99.7% (inactive)
18,Cc1ccc(CN2CC(C(=O)OCc3ccccc3Cl)CC2=O)cc1 (stereo not drawn),92.4% (inactive)
19,CCOC(=O)CSc1ncnc2c1sc1nc(N3CCOCC3)c3c(c12)CCCC3,83.6% (inactive)
20,COc1ccc(NC2=C(C(C)=O)C(c3ccc4c(c3)OCO4)C(C(C)=O)C(C)(O)C2)cc1 (stereo not drawn),94% (inactive)
21,CCCNC(=O)NC(=O)COc1ccc2oc3ccccc3c2c1,94% (inactive)
22,COc1ccc(-c2cc3n(n2)CCc2nc4ccccc4n2-3)cc1,81.9% (inactive)
23,NNC(=S)Nc1ccccc1Cl,81.6% (inactive)

row,SMILES,viability
1,CCCCCOC(=O)Nc1nnc(CCCCC)s1,96.8% (inactive)
2,O=C(CSc1nnnn1-c1ccc2c(c1)OCCO2)OC1CCCCC1,98.5% (inactive)
3,C=CCc1c(C)nc2ccc(C(=O)OCC)cc2c1Cl,85.8% (inactive)
4,C/C(=N\Nc1nc2c(s1)CCCC2)c1ccccc1,93.5% (inactive)
5,O=C(Nc1nc2c(s1)CCCC2)c1cc(-c2ccc3c(c2)OCO3)nc2ccccc12,94.1% (inactive)
6,COC(=O)c1ccc2c(=O)[nH]c(CSc3nc(C)cs3)nc2c1,94.4% (inactive)
7,C/C(=N\Nc1ccc([N+](=O)[O-])cc1)c1cccc(N)c1,96.7% (inactive)
8,O=C1c2ccccc2S(=O)(=O)c2cc(C(=O)N3CCN(c4c(Cl)cncc4Cl)CC3)ccc21,86.1% (inactive)
9,O=C(/C=C/c1ccc(OCCCF)cc1)Nc1ccnc(-c2ccncc2)n1,89.6% (inactive)
10,CCCCOC1CC(c2ccc(OCc3ccc(OC)cc3)c(OC)c2)N(C)O1 (stereo not drawn),81.5% (inactive)
11,CO/N=C\CC(=O)Nc1ccc(Oc2ccccc2)cc1,63.6% (inactive)
12,O=C1C(=O)N(c2ccccc2)c2ccccc21,96.8% (inactive)
13,O=C1c2ccccc2C(=O)N1Nc1ccccc1,99.7% (inactive)
14,CC(=O)c1c(N2CCCC2)[nH]c(-c2ccccc2)nc1=S,96% (inactive)
15,Cc1ccc(-c2cccc(NC(=O)C3C4C=CC(C4)C3C(=O)O)c2)o1 (stereo not drawn),88.6% (inactive)
16,NC(=O)/C(=N\OC(=O)c1ccco1)c1nc(-c2ccc(Br)cc2)cs1,86.2% (inactive)
17,CCOC(=O)C(C)Oc1ccc(NC(=O)C(Cl)(Cl)Cl)cc1 (stereo not drawn),92.1% (inactive)
18,CCOC1OC(=O)C(Cl)=C1Nc1ccccc1C (stereo not drawn),94.2% (inactive)
19,COc1ccc(-c2ccc(=O)n(Cc3c(F)cccc3Cl)n2)cc1,89.1% (inactive)
20,O=C(c1ccccc1)C1CN(Cc2ccccc2)CCC1(O)c1ccccc1 (stereo not drawn),81.6% (inactive)
21,Oc1ccc(F)c2cccnc12,98.7% (inactive)
22,CCCCn1cnc2cc(NCc3cccc(OC)c3O)ccc21,91% (inactive)
23,c1ccc(Cn2nnc3c(N4CCc5ccccc5C4)ncnc32)cc1,80.2% (inactive)

row,SMILES,viability
1,CCOC(=O)N1CCN(C(=O)COC(=O)C2CCN(S(=O)(=O)c3c(Cl)cccc3Cl)CC2)CC1,97% (inactive)
2,COc1c(C)cc(C(=O)C2CCCN(Cc3ccccn3)C2)cc1C (stereo not drawn),90.1% (inactive)
3,COC(=O)c1cc(Sc2cccc(Cl)c2Cl)ccn1,83.8% (inactive)
4,CCOC(=O)Oc1ccc2oc(C)c(C(=O)OCCOC)c2c1,96.6% (inactive)
5,Cc1nc(SCC(=O)NCC2CCCO2)c2c3c(sc2n1)CCCC3 (stereo not drawn),85.9% (inactive)
6,COc1ccc(-c2cc(-c3ccc(OC)cc3)[nH]n2)cc1,80.1% (inactive)
7,Cc1ccc2nc(-c3cccc(Br)c3)cc(C(=O)NC3=NCCS3)c2c1,80.2% (inactive)
8,O=C(OCC(=O)N1CCN(c2ccccc2)CC1)c1cnc(Cl)c(Cl)c1,91.1% (inactive)
9,CCOC(=O)N1CCC(n2c(SCC(=O)OCc3ccccc3)nc3ccsc3c2=O)CC1,87.9% (inactive)
10,CCCC12CN3CC(CCC)(CN(C1)C3c1ccccn1)C2=O (stereo not drawn),93.6% (inactive)
11,C(=N\N1CCN(C2c3ccccc3-c3ccccc32)CC1)/c1ccccn1,82.1% (inactive)
12,CCOC(=O)Cn1c(-c2ccccc2)ccc(C#N)c1=O,92.6% (inactive)
13,CCOc1[nH]n(-c2ccccc2)c(=O)c1C=Nc1ccc(OC)cc1,94.3% (inactive)
14,COc1ccccc1/C(C)=N/NC(=S)NCc1ccccc1,87.8% (inactive)
15,COCCNC(=S)N/N=C(\C)c1ccc(OC)cc1,89.5% (inactive)
16,Nc1c(-c2ccccn2)cnn1-c1nc(-c2ccc(F)cc2)cs1,88.1% (inactive)
17,O=C(CCN1C(=O)C2CCCCC2C1=O)Nc1nc(-c2ccc(F)c(F)c2)cs1 (stereo not drawn),97.2% (inactive)
18,CCOC(=O)c1cc(-c2csc(Nc3c(C)cc(C)cc3C)n2)on1,104% (inactive)
19,CCCOc1ccc2oc(=O)c3c(c2c1)CCCN3C(=O)CN1CCN(c2ncccn2)CC1,92.2% (inactive)
20,CCOC(=O)c1cc(/C(C)=N/OC(=O)c2ccc(C(C)(C)C)cc2)on1,91.9% (inactive)
21,O=C(Nc1cc(N2CCOCC2)ncn1)NC1(C(F)(F)F)Oc2ccc(Cl)cc2O1 (stereo not drawn),85.2% (inactive)
22,CCc1ccc(-c2csc(-c3c[nH]c4ccccc34)n2)cc1,91% (inactive)
23,Cc1ccc(CNc2ccc3c(c2)ncn3C(C)(C)C)cc1,85.7% (inactive)

row,SMILES,viability
1,CCn1c(SCC(=O)N(C)CCC#N)nc2cc(S(=O)(=O)N3CCOCC3)ccc21,98% (inactive)
2,CCc1ccc(N=Nc2ccc(O)c3[nH]cnc23)cc1,82.3% (inactive)
3,C=CCOc1ccc(/C=C/C(=O)OCC(=O)NCC2CCCO2)cc1 (stereo not drawn),95.9% (inactive)
4,CCCCOC(=O)CCN1C(=O)/C(=C2\SC(=S)N(CCC(=O)OCCCC)C2=O)SC1=S,80.7% (inactive)
5,Cc1ccc(NC(=O)Cn2ccsc2=N)c([N+](=O)[O-])c1,101% (inactive)
6,COc1ccc(-c2nc(C#N)c(N3CCc4ccccc4C3)o2)cc1OC,81.8% (inactive)
7,c1ccc(C2[C@H]3CN(CC4CCCCC4)[C@H](c4ccccc4)C34CC2(c2cccnc2)C4)cc1 (stereo partly drawn),93.8% (inactive)
8,COc1ccc(NC(C#N)c2ccc(OC)cc2)cc1 (stereo not drawn),96.6% (inactive)
9,O=[N+]([O-])c1c(C(Cl)Cl)nn(-c2ccc(Cl)cc2)c1N1CCCCC1,84.8% (inactive)
10,O=C(NC(=S)Nc1cccc2cccnc12)c1ccccc1,100% (inactive)
11,O=C(COc1ccccc1)NNc1nc2ccccc2s1,99% (inactive)
12,C/C(=N\NC(=S)Nc1cccc(C)c1)c1cccc(N)c1,91% (inactive)
13,O=C(COc1cccc(Oc2ccccc2)c1)Nc1ncccn1,93.8% (inactive)
14,COc1ccc(Oc2ccc(N/C=C/C(=O)C(C)(C)C)cc2)cc1,90.7% (inactive)
15,O=c1c2c(-c3ccccc3)csc2ncn1/N=C/c1ccc(O)c([N+](=O)[O-])c1,88.3% (inactive)
16,CCOc1ccc(NC(=S)Nc2ccc(C)c([N+](=O)[O-])c2)cc1,90.6% (inactive)
17,Cc1ccccc1-n1c(O)c(C=Nc2ccc3c(c2)OCO3)c(=O)[nH]c1=O,104% (inactive)
18,Cc1cc(C)n2nc(N)c(N=Nc3ccccc3)c2n1,95.7% (inactive)
19,S=c1[nH]c2ccc3ccccc3c2[nH]1,86.2% (inactive)
20,CC1CN(C(=S)SCC(=O)c2ccc([N+](=O)[O-])cc2)CC(C)O1 (stereo not drawn),93.9% (inactive)
21,Cc1ncsc1CCOC(=O)c1ccc([N+](=O)[O-])cc1,94.8% (inactive)
